The results in this text go back to ChEMBL document CHEMBL3988442, “University of Dundee, Small-Polar-MMV Screening Library” (2021).

Holding throughout (parameters): scale not given: direction of the effect not stated beside the values
Experiment [1] deals with Protein translocase subunit SecA (Escherichia coli (strain K12)) (UniProt P10408). As to the kind of experiment: Assay to Identify E. coli SecA ATPase Inhibitors. In kind it is functional. The note with it: 30 µM.
Experiment [2] concerns the target T1, Ubiquitin-activating enzyme e1, putative (Leishmania donovani (strain BPK282A1)) (UniProt E9BSI1).
T1 sequence (whole entry): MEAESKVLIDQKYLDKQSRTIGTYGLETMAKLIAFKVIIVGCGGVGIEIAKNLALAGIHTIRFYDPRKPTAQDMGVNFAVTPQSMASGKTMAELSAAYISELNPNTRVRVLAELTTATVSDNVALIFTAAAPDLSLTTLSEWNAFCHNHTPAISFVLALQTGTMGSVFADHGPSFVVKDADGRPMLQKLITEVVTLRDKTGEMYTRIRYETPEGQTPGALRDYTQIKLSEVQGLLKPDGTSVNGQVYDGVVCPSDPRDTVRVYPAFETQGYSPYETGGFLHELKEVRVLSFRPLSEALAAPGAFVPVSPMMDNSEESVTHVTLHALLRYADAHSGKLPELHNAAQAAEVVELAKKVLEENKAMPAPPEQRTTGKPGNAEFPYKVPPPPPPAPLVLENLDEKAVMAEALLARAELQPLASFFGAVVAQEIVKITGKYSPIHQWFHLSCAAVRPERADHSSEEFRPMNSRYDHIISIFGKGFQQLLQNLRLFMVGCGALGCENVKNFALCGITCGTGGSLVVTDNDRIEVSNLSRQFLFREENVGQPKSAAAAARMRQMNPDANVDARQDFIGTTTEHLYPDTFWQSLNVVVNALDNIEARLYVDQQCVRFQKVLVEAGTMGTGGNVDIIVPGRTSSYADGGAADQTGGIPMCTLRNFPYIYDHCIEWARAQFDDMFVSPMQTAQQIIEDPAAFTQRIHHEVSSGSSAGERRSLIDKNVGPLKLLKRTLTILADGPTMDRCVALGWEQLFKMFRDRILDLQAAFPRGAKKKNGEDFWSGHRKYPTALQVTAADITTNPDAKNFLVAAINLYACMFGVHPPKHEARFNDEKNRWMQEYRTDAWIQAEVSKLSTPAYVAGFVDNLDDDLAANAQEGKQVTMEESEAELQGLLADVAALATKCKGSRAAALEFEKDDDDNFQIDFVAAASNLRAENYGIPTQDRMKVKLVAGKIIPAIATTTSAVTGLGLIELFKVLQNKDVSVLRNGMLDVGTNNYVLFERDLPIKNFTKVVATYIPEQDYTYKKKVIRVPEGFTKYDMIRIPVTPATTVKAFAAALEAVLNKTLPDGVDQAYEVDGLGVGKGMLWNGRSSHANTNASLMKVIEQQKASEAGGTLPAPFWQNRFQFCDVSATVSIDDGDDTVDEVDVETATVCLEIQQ
As to the kind of experiment: Leishmania donovani Ubiquitin Activating Enzyme (LdE1). Format: functional. The note with it: 30 µM.

In experiment [3] the target is AMP-activated protein kinase, AMPK (Homo sapiens) (UniProt P54646+O43741+P54619+Q9UGJ0+Q9Y478+Q13131+Q9UGI9). As to the kind of experiment: AMP-dependent Kinase enzyme assay. An in vitro enzyme assay that detects ADP turnover that is directly proportional to AMPK activity. This uses naive AMPK that is activated during the assay with MK-8722. In kind it is functional. The note with it: 30 µM.

The target in experiment [4] is Sialic acid-binding Ig-like lectin 9 (Homo sapiens) (UniProt Q9Y336). The experiment can be described thus: Hs-Siglec9 ALPHAscreen SOP 20170721. The note with it: 10 µM.
Sequence of Sialic acid-binding Ig-like lectin 9 (Homo sapiens) (Q9Y336 whole entry): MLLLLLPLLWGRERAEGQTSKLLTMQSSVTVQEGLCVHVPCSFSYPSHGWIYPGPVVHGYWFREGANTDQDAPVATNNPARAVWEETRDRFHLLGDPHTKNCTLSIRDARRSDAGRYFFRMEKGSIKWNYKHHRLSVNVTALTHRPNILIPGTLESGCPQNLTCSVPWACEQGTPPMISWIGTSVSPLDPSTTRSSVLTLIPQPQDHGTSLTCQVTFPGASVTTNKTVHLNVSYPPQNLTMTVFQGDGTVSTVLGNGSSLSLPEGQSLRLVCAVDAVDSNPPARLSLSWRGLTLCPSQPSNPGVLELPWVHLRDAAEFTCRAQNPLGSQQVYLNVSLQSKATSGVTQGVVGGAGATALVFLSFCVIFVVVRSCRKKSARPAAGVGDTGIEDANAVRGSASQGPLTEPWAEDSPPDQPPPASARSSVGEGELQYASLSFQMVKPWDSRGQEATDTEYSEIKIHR
Another experiment deals with Trypanosoma cruzi. As to the kind of experiment: Trypanosoma cruzi phosphomannomutase and mannose-1-phosphate guanylyltransferase assay. Format: functional. Conditions: 10 µM.
In experiment [5] the target is T2, Arginase-2, mitochondrial (Homo sapiens) (UniProt P78540).
T2 sequence (whole entry): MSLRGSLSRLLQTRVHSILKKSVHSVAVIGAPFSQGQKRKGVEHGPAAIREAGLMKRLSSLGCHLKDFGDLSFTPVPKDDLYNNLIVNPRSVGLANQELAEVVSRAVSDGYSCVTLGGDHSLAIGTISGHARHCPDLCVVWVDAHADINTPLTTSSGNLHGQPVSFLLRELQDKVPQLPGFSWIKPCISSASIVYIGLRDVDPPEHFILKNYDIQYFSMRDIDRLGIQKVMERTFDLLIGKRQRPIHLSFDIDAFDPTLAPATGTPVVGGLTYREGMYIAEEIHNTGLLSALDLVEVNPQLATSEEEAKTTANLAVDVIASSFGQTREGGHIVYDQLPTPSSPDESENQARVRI
The experiment can be described thus: in vitro enzyme assay to detect the production of urea directly proportional to the activity of Arginase II. Further: in the data most compounds retested in dose-response had high values. In kind it is functional. The note with it: 33.3 µM.

Experiment [6] deals with T3, Proteasome subunit beta (Trypanosoma cruzi) (UniProt O96673).
T3 sequence (whole entry): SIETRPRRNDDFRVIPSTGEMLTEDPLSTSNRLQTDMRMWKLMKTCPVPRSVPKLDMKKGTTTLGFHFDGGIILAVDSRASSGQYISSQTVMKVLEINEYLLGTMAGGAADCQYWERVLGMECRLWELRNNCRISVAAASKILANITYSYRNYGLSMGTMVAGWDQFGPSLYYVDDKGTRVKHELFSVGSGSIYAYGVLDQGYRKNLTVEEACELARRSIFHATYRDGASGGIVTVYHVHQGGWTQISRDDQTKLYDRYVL
As to the kind of experiment: Trypanosoma cruzi proteasome chymotrypsin-like activity (TcProtChymo) assay. Further: in the data most compounds retested in dose-response had high values. Format: functional. The note with it: 9.37 µM.

For another experiment, the species on record is Homo sapiens. As to the kind of experiment: To identify inhibition of the IFN signalling (Jak-Stat) pathway via expression of an eGFP reporter gene under the control of an IFN-stimulated response element (ISRE) containing MxA promoter. In kind it is functional. Conditions: 30 µM. On the technique in general: A reporter such as luciferase makes a cellular process visible.

The target in experiment [7] is T4, Tyrosyl-tRNA synthetase, putative (Trypanosoma cruzi (strain CL Brener)) (UniProt Q4DSP6).
T4 sequence (whole entry): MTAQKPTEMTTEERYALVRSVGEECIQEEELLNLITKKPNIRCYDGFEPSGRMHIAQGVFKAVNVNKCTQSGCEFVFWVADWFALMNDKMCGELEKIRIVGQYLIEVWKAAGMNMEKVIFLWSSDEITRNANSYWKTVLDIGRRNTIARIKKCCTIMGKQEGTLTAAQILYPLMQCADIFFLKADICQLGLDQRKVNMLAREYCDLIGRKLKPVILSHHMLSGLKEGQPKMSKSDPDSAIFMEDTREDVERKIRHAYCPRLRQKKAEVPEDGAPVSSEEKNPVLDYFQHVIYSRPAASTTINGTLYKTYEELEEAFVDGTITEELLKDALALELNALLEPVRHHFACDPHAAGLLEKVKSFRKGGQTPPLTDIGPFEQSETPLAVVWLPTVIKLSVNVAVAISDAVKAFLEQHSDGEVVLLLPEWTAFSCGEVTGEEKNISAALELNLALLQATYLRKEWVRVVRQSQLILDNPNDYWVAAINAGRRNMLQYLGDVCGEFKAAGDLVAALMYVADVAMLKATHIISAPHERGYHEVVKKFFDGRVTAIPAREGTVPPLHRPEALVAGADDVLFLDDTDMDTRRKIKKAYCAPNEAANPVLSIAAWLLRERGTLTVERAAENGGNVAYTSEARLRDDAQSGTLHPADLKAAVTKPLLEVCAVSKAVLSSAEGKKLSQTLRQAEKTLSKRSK
The experiment can be described thus: Trypanosoma cruzi tyrosyl tRNA synthetase (TcYRS) _High Tyrosine SOP. Further: in the data most compounds retested in dose-response had high values. In kind it is functional. The note with it: 30 µM.

In experiment [8] the target is T4, Tyrosyl-tRNA synthetase, putative (Trypanosoma cruzi (strain CL Brener)). The experiment can be described thus: Trypanosoma cruzi tyrosyl tRNA synthetase (TcYRS) SOP. In kind it is functional. Conditions: 30 µM.
For experiment [9], the target named is Chromo domain-containing protein 1 (Saccharomyces cerevisiae (strain ATCC 204508 / S288c) (Baker's yeast)) (UniProt P32657). As to the kind of experiment: ScCHD-1 Enzyme Inhibition Assay. Further: in the data most compounds retested in dose-response had high values. Format: functional. Conditions: 30 µM.
Sequence of Chromo domain-containing protein 1 (Saccharomyces cerevisiae (strain ATCC 204508 / S288c) (Baker's yeast)) (P32657 whole entry, the tested form may be a part): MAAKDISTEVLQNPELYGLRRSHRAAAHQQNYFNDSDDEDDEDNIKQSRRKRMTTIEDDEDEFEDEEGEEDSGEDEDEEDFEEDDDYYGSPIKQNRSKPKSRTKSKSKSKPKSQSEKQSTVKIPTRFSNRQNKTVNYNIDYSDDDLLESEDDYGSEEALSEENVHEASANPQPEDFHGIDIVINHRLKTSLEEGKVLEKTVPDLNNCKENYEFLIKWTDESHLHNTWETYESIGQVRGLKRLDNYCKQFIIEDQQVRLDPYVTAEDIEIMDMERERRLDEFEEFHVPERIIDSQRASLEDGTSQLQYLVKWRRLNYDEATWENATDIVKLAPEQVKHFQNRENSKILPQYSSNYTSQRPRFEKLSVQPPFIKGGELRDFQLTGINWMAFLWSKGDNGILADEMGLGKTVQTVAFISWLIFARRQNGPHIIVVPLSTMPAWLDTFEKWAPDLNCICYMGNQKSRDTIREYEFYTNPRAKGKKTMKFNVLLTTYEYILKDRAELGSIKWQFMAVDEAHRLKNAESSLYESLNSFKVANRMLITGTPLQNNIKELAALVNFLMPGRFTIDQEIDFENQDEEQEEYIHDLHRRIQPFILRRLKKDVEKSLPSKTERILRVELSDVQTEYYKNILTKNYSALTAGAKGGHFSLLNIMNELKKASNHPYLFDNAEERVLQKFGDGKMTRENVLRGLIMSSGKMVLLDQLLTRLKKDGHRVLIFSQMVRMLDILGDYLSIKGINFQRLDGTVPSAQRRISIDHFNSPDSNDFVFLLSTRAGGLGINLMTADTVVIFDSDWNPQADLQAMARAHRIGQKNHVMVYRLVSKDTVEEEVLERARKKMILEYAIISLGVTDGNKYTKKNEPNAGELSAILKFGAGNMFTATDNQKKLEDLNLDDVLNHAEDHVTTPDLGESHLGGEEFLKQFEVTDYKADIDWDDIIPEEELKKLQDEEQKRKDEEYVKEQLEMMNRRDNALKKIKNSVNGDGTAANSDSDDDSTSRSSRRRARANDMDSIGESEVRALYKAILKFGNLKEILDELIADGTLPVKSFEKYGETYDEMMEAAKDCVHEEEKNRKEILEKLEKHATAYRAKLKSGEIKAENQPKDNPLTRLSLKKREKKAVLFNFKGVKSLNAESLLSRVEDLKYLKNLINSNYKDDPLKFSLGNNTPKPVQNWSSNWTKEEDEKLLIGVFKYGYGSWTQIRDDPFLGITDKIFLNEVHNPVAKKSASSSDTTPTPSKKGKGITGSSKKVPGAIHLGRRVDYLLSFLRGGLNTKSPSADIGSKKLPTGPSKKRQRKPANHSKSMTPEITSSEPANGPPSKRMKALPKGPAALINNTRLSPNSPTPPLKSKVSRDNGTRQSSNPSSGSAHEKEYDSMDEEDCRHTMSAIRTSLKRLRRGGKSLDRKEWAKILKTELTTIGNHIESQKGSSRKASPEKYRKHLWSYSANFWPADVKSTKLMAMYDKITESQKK

For some assays here: Potency and affinity values are given separately.

Sequence of Protein translocase subunit SecA (Escherichia coli (strain K12)) (P10408 whole entry): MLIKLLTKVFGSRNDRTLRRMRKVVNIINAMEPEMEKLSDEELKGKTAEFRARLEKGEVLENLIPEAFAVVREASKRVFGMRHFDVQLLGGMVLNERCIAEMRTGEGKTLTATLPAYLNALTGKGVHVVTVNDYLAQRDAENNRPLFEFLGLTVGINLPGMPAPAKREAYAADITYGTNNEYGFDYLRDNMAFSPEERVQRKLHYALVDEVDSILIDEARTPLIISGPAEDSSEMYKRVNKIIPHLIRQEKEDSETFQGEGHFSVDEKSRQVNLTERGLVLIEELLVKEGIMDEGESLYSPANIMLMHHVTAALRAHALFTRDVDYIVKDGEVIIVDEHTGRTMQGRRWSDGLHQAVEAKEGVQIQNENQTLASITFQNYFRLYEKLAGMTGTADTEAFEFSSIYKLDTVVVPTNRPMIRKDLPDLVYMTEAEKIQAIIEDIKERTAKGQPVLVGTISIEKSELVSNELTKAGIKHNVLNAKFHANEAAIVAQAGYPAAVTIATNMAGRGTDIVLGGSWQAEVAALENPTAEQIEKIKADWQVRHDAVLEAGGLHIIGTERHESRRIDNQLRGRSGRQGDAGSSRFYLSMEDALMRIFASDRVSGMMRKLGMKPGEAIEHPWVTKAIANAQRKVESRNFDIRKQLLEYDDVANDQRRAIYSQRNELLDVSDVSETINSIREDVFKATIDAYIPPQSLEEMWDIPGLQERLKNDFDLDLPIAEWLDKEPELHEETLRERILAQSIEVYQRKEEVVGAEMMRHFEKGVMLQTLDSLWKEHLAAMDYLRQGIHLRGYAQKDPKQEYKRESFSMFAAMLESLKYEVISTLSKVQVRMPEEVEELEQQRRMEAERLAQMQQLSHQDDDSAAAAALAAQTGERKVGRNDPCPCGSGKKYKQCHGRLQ

Regarding `CN(Cc1ccc(Cl)s1)C(=O)c1cccc(OCC(N)=O)c1`, the Percent Effect in experiment [1] is 1.02%; in [2], 5.41%; in experiment [3] it was 0.84%; in experiment [4] it was -1.09%; with Trypanosoma cruzi it was -3.09%; in [5] it was 0.952%. Also, the Percent Effect is 11.2% in [6]; 15.1% in the experiment filed under Homo sapiens; 4.76% in [7]; 14.6% in [8]; -3.46% in experiment [9].

Turning to `NC(=O)C1CCN(c2nc3nccc(-c4ccccn4)c3c(=O)[nH]2)CC1`, the Percent Effect was -4.8% in experiment [1]; 18.4% in [2]; 0.528% in experiment [3]; -4.82% in [4]; 0.0974% in the experiment with Trypanosoma cruzi; -2.37% in experiment [5]. The Percent Effect was 22% in [6]; 2.93% in the experiment filed under Homo sapiens; 8.51% in experiment [7]; 23.4% in experiment [8]; 7.17% in experiment [9].

Regarding `Cc1ccc(CNCc2nnc3n2CCCC3C(F)(F)F)o1` (stereo not given), the Percent Effect in [1] is -2.71%; in experiment [2], 5.33%; in experiment [3], 2.9%; in [4], -7.37%; in the experiment on Trypanosoma cruzi, -6.13%; in experiment [5], -3.12%. Moreover, the Percent Effect in experiment [6] was 8.54%; in the experiment listed under Homo sapiens, 11.4%; in [7] it was 0.546%; in [8], 3.7%; in experiment [9], -5.76%.

As for `COCc1nc(C(=O)N2CCCC2c2noc(C(C)C)n2)cs1` (stereo not given), the Percent Effect in [1] was -3.95%; in experiment [2] it was 1.27%; in [3], 8.09%; in experiment [4], -0.11%; in the experiment with Trypanosoma cruzi, -1.74%; in [5] it was 3.66%. The Percent Effect in experiment [6] is -0.343%; in the experiment filed under Homo sapiens, 3.65%; in experiment [7] it was 3.12%; in experiment [8], 5.06%; in experiment [9] it was 11.7%.

In the case of `CNC(=O)[C@H]1C[C@H]2OCC[C@H]2N(Cc2cccc3ccccc23)C1`, the Percent Effect in experiment [1] is -2.27%; in experiment [2], 10.4%; in experiment [3], 2.57%; in [4], 2.56%; in the experiment on Trypanosoma cruzi, -0.296%; in experiment [5], -3.23%. Moreover, the Percent Effect was 8.01% in experiment [6]; -0.999% in the experiment filed under Homo sapiens; 3.17% in [7]; 8.97% in experiment [8]; -9.11% in experiment [9].

`CS(=O)(=O)NC1CCN(C(=O)NCCc2ccccc2F)CC1`: the Percent Effect in experiment [1] was -4.12%; in experiment [2], 8.11%; in [3] it was -6.29%; in experiment [4], 9.26%; in the experiment with Trypanosoma cruzi, 2.14%; in experiment [5], 2.03%. The Percent Effect was 12% in [6]; 10.3% in the experiment listed under Homo sapiens; 6.93% in experiment [7]; 25.6% in experiment [8]; -11.2% in experiment [9].

For `O=C(C1CCOCC1)N1CCC2(CC1)CC(Oc1ccccc1)CO2` (stereo not given), the Percent Effect in experiment [1] is 0.293%; in experiment [2], 8.22%; in experiment [3], -6.45%; in [4], 5.89%; in the experiment on Trypanosoma cruzi, 0.595%; in experiment [5], -5.59%. Also, the Percent Effect in experiment [6] is 7.28%; in the experiment listed under Homo sapiens, 14.1%; in experiment [7] it was 6.25%; in experiment [8] it was 16.1%; in experiment [9], -0.343%.

As for `c1sc(C2CCCC2)nc1CN1CCn2c(nnc2C2CC2)C1`, the Percent Effect was -6.12% in experiment [1]; 5.41% in experiment [2]; 0.718% in experiment [3]; -3.09% in experiment [4]; -2.14% in the experiment with Trypanosoma cruzi; -0.554% in experiment [5]. Also, the Percent Effect in [6] is 10.4%; in the experiment listed under Homo sapiens, 37.1%; in experiment [7], 10.9%; in experiment [8], 15.8%; in experiment [9], -4.21%.

For the compound `Cc1cccc(NC2CCN(C(=O)Nc3cccc4[nH]ccc34)CC2)n1`, the Percent Effect is -6.98% in experiment [1]; 17.7% in experiment [2]; -19.6% in experiment [3]; 10.2% in experiment [4]; 6.7% with Trypanosoma cruzi; -7.22% in [5]. Further, the Percent Effect was 3.85% in [6]; -7.19% in the experiment filed under Homo sapiens; 4.43% in [7]; 16.5% in experiment [8]; -8.65% in experiment [9].

For the compound `COc1cccc2c1OCC(CNC(=O)CSc1nc(N)n[nH]1)C2` (stereo not given), the Percent Effect in experiment [1] is -4.78%; in experiment [2], 0%; in [3], -3.58%; in experiment [4] it was 26.8%; with Trypanosoma cruzi it was 3.62%; in experiment [5] it was -3.23%. For the same compound, the Percent Effect in [6] is 8.84%; in the experiment listed under Homo sapiens it was 4.85%; in experiment [7], 8.6%; in experiment [8] it was 21%; in experiment [9], -3.99%.
